{"source": "the supplement of paper PMC10338343", "note": "± gives the standard deviation. In all, about 6,600 sequences were measured (“pre-steady-state target cleavage rate”: median about 0.07, highest 2% from about 0.72 on). The sample holds the highest values, similar sequences and a random draw of the others, so the mix is not that of the screen.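 Further: 1 nM active piRISC with 0.1 nM target library at 33 °C single turnover.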", "data": [{"tested_on": "MIWI (PIWIL1) piRISC loaded with Kctd7 piRNA (30 nt)", "assay": "pre-steady-state target cleavage rate (min^-1); MIWI and MILI are mouse PIWI proteins and EfPiwi is from a freshwater sponge; tags in brackets are library labels; higher = faster piRNA-guided slicing of the target", "conditions": "guide: Kctd7 piRNA 5'p-UGUUAAUCUCUCAGAGAAGGUGACAGUGAU; auxiliary factor: 500 nM mouse GTSF1", "method_in_brief": "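In this Cleave-'n-Seq assay, uncleaved targets were sequenced and normalised to depth and to weakly complementary targets. They came from a transcribed, DNA-blocked target RNA library […] mixed with 1 nM active affinity-purified piRISC carrying one synthetic guide, with or without 500 nM GTSF1 partner protein, in HEPES–potassium acetate buffer at 33 °C for 0–8 or 0–960 min. After three trials were pooled and k3 was capped at 0.0001 min^-1, the pre-steady-state cleavage rate was obtained from a burst-and-steady-state fit.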", "values": [{"sequence": "UAGUGUGUGACCUUCUCUGUGAGAUUAACA", "pre-steady-state target cleavage rate": "0.206 ± 0.016"}, {"sequence": "UAGACUGUCACCUUCUCUGAGAGAUUAACC [g2:g27:cont:t1C]", "pre-steady-state target cleavage rate": "0.322 ± 0.03"}, {"sequence": "AUCACCGUCACCUUCUCUGAGAGAUUAACA", "pre-steady-state target cleavage rate": "0.67 ± 0.026"}, {"sequence": "AUCACUGUCACCUUCUCCUGAGAGAUUAACA", "pre-steady-state target cleavage rate": "0.645 ± 0.17"}, {"sequence": "AUCACUGUCACCUUCUCUGAGAGAUUAAUCA", "pre-steady-state target cleavage rate": "0.381 ± 0.04"}, {"sequence": "UAGUCUGUCACCUCUCUCUGAGAGAUUAACA", "pre-steady-state target cleavage rate": "0.481 ± 0.032"}, {"sequence": "UAGUGACAGUGGAAGUCUGAGAUAUUAACA", "pre-steady-state target cleavage rate": "< 0.0001"}, {"sequence": "AUCACUGACACCAUCUCUGAGAGAUUAACA", "pre-steady-state target cleavage rate": "0.603 ± 0.037"}, {"sequence": "UAGACUGUCACCUUGUCUGAGAGAUUUUGA", "pre-steady-state target cleavage rate": "0.234 ± 0.066"}, {"sequence": "UAGUGAGUCACCUUCACUCAGAGAUUAACA", "pre-steady-state target cleavage rate": "0.0317 ± 0.0057"}, {"sequence": "AUCACUGUCACCAUCUCUGAGAGAUUAAGA", "pre-steady-state target cleavage rate": "0.184 ± 0.032"}, {"sequence": "AACACAGUCACCUUCUCUGAGAGAUUAACA", "pre-steady-state target cleavage rate": "0.736 ± 0.032"}, {"sequence": "AUCACUGUCACCUUCCCUGAGAGAUUAACA", "pre-steady-state target cleavage rate": "0.449 ± 0.064"}, {"sequence": "UUUACUGUCACCUUCUCUGAGAGAUUAACA", "pre-steady-state target cleavage rate": "0.708 ± 0.026"}, {"sequence": "UAGUGACAGACCUUCUCUGAGAGACUAACA", "pre-steady-state target cleavage rate": "0.0225 ± 0.0061"}, {"sequence": "UACACUGUCACCUUCUCUGAGAGAUUAACA [g2:g28:cont:t1A]", "pre-steady-state target cleavage rate": "0.563 ± 0.039"}, {"sequence": "UAGUCUGUCACCUUCACUGAGAGAUUAACA", "pre-steady-state target cleavage rate": "0.39 ± 0.02"}, {"sequence": "UUCAGACUCACCUUCUCUGAGAGAUUAACA", "pre-steady-state target cleavage rate": "0.472 ± 0.035"}, {"sequence": "UUCAGUGUCAGCUUCUCUGAGAGAUUAACA", "pre-steady-state target cleavage rate": "0.609 ± 0.032"}, {"sequence": "UAGUGAGUCACCUUAUCUGAGAGAUUAACA", "pre-steady-state target cleavage rate": "0.363 ± 0.02"}, {"sequence": "UACACUGUUACCUUCUCUGAGAGAUUAACA", "pre-steady-state target cleavage rate": "0.441 ± 0.024"}, {"sequence": "UAGUGACUCACCUUCUCUGAGAGAUUAACC [g2:g23:cont:t1C]", "pre-steady-state target cleavage rate": "0.303 ± 0.032"}, {"sequence": "UACACUGUCACCUCUCUGAGAGAUUAACA", "pre-steady-state target cleavage rate": "0.5 ± 0.035"}, {"sequence": "UAGUGUCUCAGCUUCUCUGAGAGAUUAACA", "pre-steady-state target cleavage rate": "0.437 ± 0.031"}, {"sequence": "UAGUGACACACCUUCUCUGAAAGAUUAACA", "pre-steady-state target cleavage rate": "0.384 ± 0.029"}, {"sequence": "UACACUGUCACCUUCUCUGAGAGAUUAACU [g2:g28:cont:t1U]", "pre-steady-state target cleavage rate": "0.494 ± 0.059"}, {"sequence": "AUGACUGUCUCCUUCUCUGAGAGAUUAACA", "pre-steady-state target cleavage rate": "0.623 ± 0.037"}, {"sequence": "UAGACUGUCAACUUCUCUGAGAGAUUAACA", "pre-steady-state target cleavage rate": "0.726 ± 0.049"}, {"sequence": "UUCUCUGUCACCUUCACUGAGAGAUUAACA", "pre-steady-state target cleavage rate": "0.392 ± 0.021"}, {"sequence": "UAGUCUGUCACCUUGUCUGAGAGAUUUUGA", "pre-steady-state target cleavage rate": "0.197 ± 0.06"}, {"sequence": "UAGACUGUCACCUCCUCUGAGAGAUUAACA", "pre-steady-state target cleavage rate": "0.744 ± 0.035"}, {"sequence": "UAGACUGUCACCAUUCUCUGAGAGAUUAACA", "pre-steady-state target cleavage rate": "0.792 ± 0.055"}, {"sequence": "UUCACUGUCACAUUCUCUGAGAGAUUAACA", "pre-steady-state target cleavage rate": "0.682 ± 0.031"}, {"sequence": "UAGACUGUGCACCUUCUCUGAGAGAUUAACA", "pre-steady-state target cleavage rate": "0.651 ± 0.048"}, {"sequence": "AUCCUGUCACCUUCUCUGAGAGAUUAACA", "pre-steady-state target cleavage rate": "0.744 ± 0.052"}, {"sequence": "UAGUGACACAGCUUCUCUGAGAGUUUAACA", "pre-steady-state target cleavage rate": "0.0412 ± 0.0084"}, {"sequence": "UACACUGUCACCUUCUCUGAGAGAUUAACC [g2:g28:cont:t1C]", "pre-steady-state target cleavage rate": "0.391 ± 0.034"}, {"sequence": "UUCACUCGUCACCUUCUCUGAGAGAUUAACA", "pre-steady-state target cleavage rate": "0.78 ± 0.042"}, {"sequence": "UAGACUGUCACCUUCUCUCUCUCUAAUUGA [g13:g27:cont:t1A]", "pre-steady-state target cleavage rate": "< 0.0001"}, {"sequence": "UACACUGUCACCUUCUCUGAGACUUUAUGA", "pre-steady-state target cleavage rate": "0.00869 ± 0.0047"}, {"sequence": "UAGACUGUCGACCUUCUCUGAGAGAUUAACA", "pre-steady-state target cleavage rate": "0.121 ± 0.013"}, {"sequence": "UAGAGUGUCAGCUUCUCUGAGAGAUUAACA", "pre-steady-state target cleavage rate": "0.772 ± 0.044"}, {"sequence": "UAGACUGUCACCUUUCUCUGAGAGAUUAACA", "pre-steady-state target cleavage rate": "0.538 ± 0.039"}, {"sequence": "UAGUGACUCACCUUCUCUGAGAGGAUUAACA", "pre-steady-state target cleavage rate": "0.172 ± 0.015"}, {"sequence": "UAGUCUCUCACGUUCUCUGAGAGAUUAACA", "pre-steady-state target cleavage rate": "0.0195 ± 0.0042"}, {"sequence": "UUCUGUGUCACCUUCUCUGAGAGAUUAACA", "pre-steady-state target cleavage rate": "0.224 ± 0.022"}, {"sequence": "UAGUGACUCACCUUCUGUGAGAGAUUAAGA", "pre-steady-state target cleavage rate": "0.088 ± 0.02"}, {"sequence": "UUCACUGUCACCUUGUCUGAGAGUUUAACA", "pre-steady-state target cleavage rate": "0.422 ± 0.077"}, {"sequence": "UAGUGACAGUGGAUCUCUGAGAAAUUAACA", "pre-steady-state target cleavage rate": "< 0.0001"}, {"sequence": "UUCACUGUCUGCUUCUCUGAGAGAUUAACA", "pre-steady-state target cleavage rate": "0.639 ± 0.038"}, {"sequence": "UACACUGUCACCUUCUCUGAGAGAUUACCA", "pre-steady-state target cleavage rate": "0.152 ± 0.024"}, {"sequence": "UUCACGUCACCUUCUCUGAGAGAUUAACA", "pre-steady-state target cleavage rate": "0.702 ± 0.03"}, {"sequence": "UACACUGUCACCUUCUCUCUGAGAUUAACA", "pre-steady-state target cleavage rate": "0.0197 ± 0.0062"}, {"sequence": "AUGACUGUCAGCUUCUCUGAGAGAUUAACA", "pre-steady-state target cleavage rate": "0.721 ± 0.046"}, {"sequence": "UAGUCUGUCACCUUCGCUGAGAGAUUAACA", "pre-steady-state target cleavage rate": "0.416 ± 0.035"}, {"sequence": "UACACUCACACCUUCUCUGAGAGAUAUUGA", "pre-steady-state target cleavage rate": "0.0241 ± 0.012"}, {"sequence": "UUCACUGUCACGUUCUCUCAGAGAUUAACA", "pre-steady-state target cleavage rate": "0.0729 ± 0.0078"}, {"sequence": "UUCCUGUCACCUUCUCUGAGAGAUUAACA", "pre-steady-state target cleavage rate": "0.633 ± 0.037"}, {"sequence": "AUCACUGCCACCUUCUCUGAGAGAUUAACA", "pre-steady-state target cleavage rate": "0.773 ± 0.044"}, {"sequence": "AUCACUGUCACCUUCUCUGAGAGAUUAACU [g2:g30:cont:t1U]", "pre-steady-state target cleavage rate": "0.526 ± 0.057"}, {"sequence": "ACCACUGUCACCUUCUCUGAGAGAUUAACA", "pre-steady-state target cleavage rate": "0.715 ± 0.039"}, {"sequence": "UAGUGAGUCACCUUCUCUGAGAGUAUAUGA", "pre-steady-state target cleavage rate": "0.0298 ± 0.012"}, {"sequence": "AUCACUGUAACCUUCUCUGAGAGAUUAACA", "pre-steady-state target cleavage rate": "0.651 ± 0.03"}, {"sequence": "UACACUGUCACGUUCUCUGAGAGAUUAACA", "pre-steady-state target cleavage rate": "0.743 ± 0.037"}, {"sequence": "ACACUGUCACCUUCUCUGAGAGAUUAACA", "pre-steady-state target cleavage rate": "0.772 ± 0.044"}, {"sequence": "UACACUGACACCUUCUCUGAGAGUUUAACA", "pre-steady-state target cleavage rate": "0.904 ± 0.3"}, {"sequence": "UUCUCUGUCACCAUCUCUGAGAGAUUAACA", "pre-steady-state target cleavage rate": "0.514 ± 0.023"}, {"sequence": "UAGUCUGUCACCUUGCUCUGAGAGAUUAACA", "pre-steady-state target cleavage rate": "0.47 ± 0.081"}, {"sequence": "UAGACUGUCACCUUCUCUGAGGGAUUAACA", "pre-steady-state target cleavage rate": "0.741 ± 0.051"}, {"sequence": "UACACUGUCACCUUCUCCUGAGAGAUUAACA", "pre-steady-state target cleavage rate": "0.115 ± 0.043"}, {"sequence": "UUCAGUGUCACCUUCUCUGAGAGAUUUUGA", "pre-steady-state target cleavage rate": "0.161 ± 0.043"}, {"sequence": "UACACUGUCGCCUUCUCUGAGAGAUUAACA", "pre-steady-state target cleavage rate": "0.708 ± 0.042"}, {"sequence": "AUCAACUGUCACCUUCUCUGAGAGAUUAACA", "pre-steady-state target cleavage rate": "0.737 ± 0.049"}, {"sequence": "UAGUCUCUCACCUUCUGUGAGAGAUUAACA", "pre-steady-state target cleavage rate": "0.00482 ± 0.0046"}, {"sequence": "UUGUGUGUCACCUUCUCUGAGAGAUUAACA", "pre-steady-state target cleavage rate": "0.571 ± 0.025"}, {"sequence": "AUGACUGUCACCUACUCUGAGAGAUUAACA", "pre-steady-state target cleavage rate": "0.736 ± 0.042"}, {"sequence": "AUCUCUGUCACCUUGUCUGAGAGAUUAACA", "pre-steady-state target cleavage rate": "0.394 ± 0.06"}, {"sequence": "UACACUGUCACCUCUCUCUGAGAGAUUAACA", "pre-steady-state target cleavage rate": "0.425 ± 0.029"}, {"sequence": "UAGUGUGACACCUUCUCUGAGAGAUUAUGA", "pre-steady-state target cleavage rate": "0.0202 ± 0.0074"}, {"sequence": "UAGACUGUCACCUUCUCUGAGAGCAUUAACA", "pre-steady-state target cleavage rate": "0.38 ± 0.025"}, {"sequence": "UUCACCGUCACCUUCUCUGAGAGAUUAACA", "pre-steady-state target cleavage rate": "0.698 ± 0.03"}, {"sequence": "UUCACUGAUCACCUUCUCUGAGAGAUUAACA", "pre-steady-state target cleavage rate": "0.653 ± 0.052"}, {"sequence": "UAGUCUGUCACCUCCUCUGAGAGAUUAACA", "pre-steady-state target cleavage rate": "0.726 ± 0.038"}, {"sequence": "AUCAAUGUCACCUUCUCUGAGAGAUUAACA", "pre-steady-state target cleavage rate": "0.672 ± 0.03"}, {"sequence": "UACACUGUCACUUCUCUGAGAGAUUAACA", "pre-steady-state target cleavage rate": "0.577 ± 0.038"}, {"sequence": "UAGUCUGUCACCUUCUCUGAGAGAUAAUGA", "pre-steady-state target cleavage rate": "0.0204 ± 0.0082"}]}]}
